Data reported in PubChem BioAssay AID2553 (Johns Hopkins Ion Channel Center, 2010).
In all, about 310,000 compounds went through this assay and about 3,300 (1.1%) were called active.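 Rule for the calls: active = B-score under library mean minus 3 SD, initial fluorescence not abnormally high, positive integrated signal ratio; inactive = the rest.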 The list comes from a sample in which actives are over-represented; it also holds similar structures and randomly drawn compounds.

target: Short transient receptor potential channel 6 (Mus musculus) (UniProt Q61143); assay: mouse TRPC6 channel inhibitors, primary screen, cell-based, HEK293, membrane potential dye (AID 2553); settings: ACh-evoked depolarization, at 10 µM; active compounds read low;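 for B-score: B-score derived from integrated fluorescence ratio over the kinetic read; more negative B-score means stronger inhibition of depolarization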
Sequence (Q61143 whole entry, looked up): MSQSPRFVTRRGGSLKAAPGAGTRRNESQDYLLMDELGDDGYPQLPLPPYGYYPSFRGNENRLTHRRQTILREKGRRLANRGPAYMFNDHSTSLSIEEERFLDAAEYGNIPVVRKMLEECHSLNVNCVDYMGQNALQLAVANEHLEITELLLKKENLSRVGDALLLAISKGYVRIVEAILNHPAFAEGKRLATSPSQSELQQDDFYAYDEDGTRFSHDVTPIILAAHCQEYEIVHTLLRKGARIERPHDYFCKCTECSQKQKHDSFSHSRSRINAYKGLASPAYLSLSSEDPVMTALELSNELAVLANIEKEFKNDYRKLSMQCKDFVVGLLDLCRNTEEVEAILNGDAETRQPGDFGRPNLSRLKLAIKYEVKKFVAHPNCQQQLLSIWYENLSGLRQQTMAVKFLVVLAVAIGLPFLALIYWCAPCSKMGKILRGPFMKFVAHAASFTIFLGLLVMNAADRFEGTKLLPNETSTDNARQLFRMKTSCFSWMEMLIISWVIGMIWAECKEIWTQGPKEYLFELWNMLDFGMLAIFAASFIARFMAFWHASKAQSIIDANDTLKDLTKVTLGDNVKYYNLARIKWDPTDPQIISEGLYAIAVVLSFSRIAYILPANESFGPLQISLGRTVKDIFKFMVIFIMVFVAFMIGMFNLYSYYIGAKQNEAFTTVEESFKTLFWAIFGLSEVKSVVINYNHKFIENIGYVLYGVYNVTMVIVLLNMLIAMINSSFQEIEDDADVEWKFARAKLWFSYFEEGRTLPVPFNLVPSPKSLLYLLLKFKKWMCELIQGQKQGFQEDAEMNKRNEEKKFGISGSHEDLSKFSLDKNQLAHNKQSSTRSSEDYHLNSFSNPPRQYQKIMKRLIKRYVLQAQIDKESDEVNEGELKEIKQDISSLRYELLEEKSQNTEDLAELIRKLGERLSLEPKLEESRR

| Compound | B-score |
| --- | --- |
| Cc1cc(OCC(=O)N(C)c2c(N)n(Cc3ccccc3)c(=O)[nH]c2=O)c(C(C)C)cc1Cl | inactive |
| Cc1cccc(NC(=S)Nc2ccc(Br)cc2)c1 | inactive |
| CC(C)CNC(=S)Nc1ccc(F)cc1 | inactive |
| COc1ccc(C2C(C(C)=O)=C(O)C(=O)N2Cc2cccnc2)cc1 (centres undefined) | inactive |
| CC1(C)Cc2c(sc3nc4n(c(=N)c23)CCCCC4)CO1 | inactive |
| O=C(O)CSCc1ccc(C(=O)O)o1 | inactive |
| CCC(C(=O)OCCN(CC)CC)c1ccccc1 (centres undefined) | inactive |
| CC(C)CCNc1nc(N2CCCC2)c2c(c1C#N)CCN(C)C2 | -6.63 (active) |
| COc1ccc(C(=O)C2CCCN(C(=O)c3cc(C)on3)C2)cc1F (centres undefined) | inactive |
| COc1ccc(OC)c(CNC(=O)Cn2nc(C)c3c(C)n(-c4ccc(C)cc4)nc3c2=O)c1 | inactive |
| Cc1c(-c2ccccc2)n[nH]c1C(=O)N=Nc1c(O)[nH]c2ccccc12 | inactive |
| CCC(C)(C)NC(=O)CN(C(=O)CCC(=O)Nc1nccs1)c1ccc2c(c1)OCO2 | -5.2 (active) |
| CCOC(=O)N1CCN(C(=O)COc2ccc3oc4c(c3c2)CCCC4)CC1 | -5.45 (active) |
| CC1(C)COC(c2cccn2Cc2ccccc2Cl)=N1 | inactive |
| CCOC(=O)c1sc2nc(CSc3ccccc3)[nH]c(=O)c2c1C | inactive |
| CCOc1ccc2nc(NC(=O)c3cc([N+](=O)[O-])ccc3N3CCOCC3)sc2c1 | inactive |
| CCOC(=O)C1=C(CN2CCc3ccccc32)NC(=O)NC1c1ccc(Cl)cc1 (centres undefined) | inactive |
| CCN1C(=S)N[C@@H](CCc2ccccc2)[C@H](C(=O)OC)[C@H]1C | inactive |
| CC1CCCN(CC(=O)Nc2cc(Cl)ccc2Oc2ccccc2)C1 (centres undefined) | inactive |
| CCN(CC)CCNc1ccc(Cl)cc1[N+](=O)[O-] | inactive |
| COc1ccc(CCn2c(=N)c(C(=O)NCC3CCCO3)cc3c(=O)n4cccc(C)c4nc32)cc1OC (centres undefined) | inactive |
| Cc1ccc(C(=O)Nc2sc(Cc3ccc4c(c3)OCO4)c(C)c2C(N)=O)cc1 | inactive |
| COCc1ccc(CN2CCC(Oc3ccc(C(=O)NCc4ccccn4)cc3)CC2)o1 | inactive |
| Cn1c(=O)n(C)c2cc(C(=O)Nc3ccc4c(c3)OCO4)ccc21 | -7.03 (active) |
| CC(C)(C)n1nnnc1C(c1ccc(Cl)cc1)N1CCSCC1 (centres undefined) | inactive |
| Cc1ccc(CN2CCN(Cc3ccc4ncccc4c3)CC2CCO)cc1 (centres undefined) | inactive |
| O=C(CN1C(=O)CSC1=O)N1CCCC(Nc2ccc(F)cc2)C1 (centres undefined) | inactive |

| Compound | B-score |
| --- | --- |
| O=C(O)c1ccc(NC(=O)c2ccc(COc3ccc(Cl)cc3)o2)cc1 | -5.87 (active) |
| Cc1ccc2c(c1)C1CN(C)CCC1N2C(=S)Nc1ccc(Cl)cc1Cl (centres undefined) | -5.46 (active) |
| CN(N)c1nc(N2CCCC2)nc(N2CCCC2)n1 | inactive |
| COc1ccc(C(=O)NC2CCN(C(=O)Nc3ccc(F)cc3)CC2)cc1 | inactive |
| Cc1cc(Nc2ccc(Cl)cc2)nc(N2CCOCC2)n1 | inactive |
| O=C(Nc1ccc(Br)cc1F)C1CC(=O)N(C2CCCCC2)C1 (centres undefined) | inactive |
| CC(=O)c1cc(NC(=O)c2ccccc2)c(=O)oc1/C=C/N(C)C | -5.52 (active) |
| COc1ccc(C(=O)C2CCCN(Cc3ccc4nonc4c3)C2)c(C)c1 (centres undefined) | inactive |
| c1ccc(C2c3[nH]c4ccccc4c3CCN2Cc2cccn2-c2cccnc2)nc1 (centres undefined) | -6.75 (active) |
| CC(C)(C)c1ccc(C(=O)NCc2nnc(SCC(=O)N3CCCc4ccccc43)n2-c2ccccc2)cc1 | inactive |
| CCCCC(=O)Nc1ccc(C(=O)NCCCn2ccnc2)cc1 | inactive |
| N=c1c2c3c(sc2ncn1CCCN1CCOCC1)CCCCC3 | -5.61 (active) |
| CCCN=C1NC(=O)C(CC(=O)NCCc2ccc(OC)c(OC)c2)S1 (centres undefined) | inactive |
| Cc1cccc(N2CCN(C(c3ccc(N(C)C)cc3)c3nnnn3C(C)(C)C)CC2)c1C (centres undefined) | inactive |
| CCOc1cccc(/C=N/NC(=S)NCCN2CCOCC2)c1O | inactive |
| Cc1ccn(CC(=O)N2N=C(C(F)F)CC2(O)C(F)F)n1 (centres undefined) | inactive |
| CCN(C(=O)COC(=O)c1ccc(COc2ccc3c(C)cc(=O)oc3c2)cc1)C1CCS(=O)(=O)C1 (centres undefined) | inactive |
| CCN(CCCNC(=O)c1ccc2c(c1)NC(=O)CN2C)c1cccc(C)c1 | inactive |
| COC(=O)c1ccccc1NC(=O)C1(S(=O)(=O)c2ccc(Cl)cc2)CC1 | inactive |
| Cc1ccccc1OCC(=O)N(Cc1cccc(F)c1)C1CCS(=O)(=O)C1 (centres undefined) | inactive |
| Cc1c(Br)ccc(NC(=O)COc2ccccc2C(N)=O)c1C | inactive |
| Cc1[nH]c2c(C(=O)N3CCCC(CCC(=O)NCc4ccccc4F)C3)cccc2c1C (centres undefined) | inactive |
| O=C(C[n+]1ccc2c(c1)nnn2-c1ccccc1)c1ccc(Cl)cc1 | -5.81 (active) |
| C[C@H](NC(=O)OC(C)(C)C)c1nnc(SCC(=O)Nc2ccc(Br)cc2)o1 | -6.61 (active) |
| CCn1c(SCC(=O)Nc2ccc(Br)cc2)nc2sc3c(c2c1=O)CCN(C)C3 | inactive |
| O=S(=O)(Nc1cccc(Oc2ccc(Cl)cc2)n1)c1ccc(F)cc1 | inactive |
| CC(Sc1nnc(CNC(=O)c2ccccc2F)n1C)C(=O)Nc1nccs1 (centres undefined) | inactive |
